Results taken from PMC5540273 (PLoS ONE, 2017).

Each compound was assayed on DYRK1B. Conditions: concentration: 1 μM, replicates: in singlicate; n = 1.
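Note: KINOMEscan kinase panel screen.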

Compared with CN1C(=O)C(Nc2cc(Cl)c(O)c(Cl)c2)=C(c2ccc(Cl)cc2)C1=O [SB-404321], COc1cccc(C2=C(Nc3cccc(C(=O)O)c3)C(=O)NC2=O)c1 [SB-390770] is lower in “%Inh” value: 50% for the first, 0% for the second.

Compared with CCC(=O)c1c(-c2ccccc2)c2cc(Cl)ccc2c(=O)n1Cc1cc(C(=O)NC2CC2)n(C)n1, CCC(=O)c1c(-c2ccccc2)c2cc(Cl)ccc2c(=O)n1Cc1cc(S(C)(=O)=O)n(CCC(C)(C)O)n1 is lower in “%Inh” value: 48% for the first, 11% for the second.

First: O=C(Nc1ccc2c(c1)OCO2)NC1CCN(c2ccnc(NCc3ccc(F)cc3)n2)CC1 [GSK1379859]
Second: COc1ccc(Nc2nccc(N3CCC(NS(=O)(=O)c4ccc(NC(C)=O)cc4)C3)n2)cc1 (stereo not shown) [GSK1379729]
The “%Inh” value of the first is higher: 14% for the first, 3% for the second.

Compared with COc1cc2nccc(Nc3cccc(Oc4ccccc4)c3)c2cc1OC.Cl [GW284543], Cc1cc(Nc2nc(-c3cccc(C)n3)nc3ccccc23)ccn1 [GW872411] is higher in “%Inh” value: 0% for the first, 2% for the second.

Going from COc1cc(Nc2nccc(N3CCC(NC(=O)C(C)c4ccc(Cl)cc4)C3)n2)cc(OC)c1OC (stereo not shown) [GSK1379757] to COc1cc2ncn(-c3cc(OCc4ccncc4Br)c(C(N)=O)s3)c2cc1OC [GW854278], the “%Inh” value rises from 0% to 8%.

First: Cc1ccccc1COc1cc(-n2cnc3cc(Cl)ccc32)sc1C(N)=O [GW813349]
Second: Nc1nccc2scc(-c3ccc4c(c3)CCN4C(=O)Cc3ccccc3)c12 [GSK2576924]
The “%Inh” value of the first is higher: 34% for the first, 19% for the second.

Compared with Cc1nn2c(=O)cc(N3CCOCC3)nc2n1Cc1cccc(Cl)c1Cl [GSK2342769], O=c1cc(N2CCOCC2)nc2n(Cc3ccc(F)c(Cl)c3)ccn12 [GSK2297099] is higher in “%Inh” value: 29% for the first, 39% for the second.

Going from Cc1cccc(-c2nc(Nc3ccc4c(cnn4C)c3)c3ccccc3n2)n1 [GW876731] to Cl.c1ccc(Cn2cnc3cc(Nc4ncnc5ccccc45)ccc32)cc1 [GW272142], the “%Inh” value falls from 20% to 2%.

First: C[C@@H]1CC[C@H](C(=O)NC2CCCCC2)CN1c1cc(-c2ccc3c(N)n[nH]c3c2)nc(N)n1 [GSK2291363]
Second: CN(C)c1cc(-c2ccc3c(N)n[nH]c3c2)nc(N)n1 [GSK2219329]
The “%Inh” value of the first is higher: 6% for the first, 5% for the second.

Cc1ccc(-c2ccc3c(ccc4sc5c(c43)NC[C@@H](C)N=C5N(C)C)n2)cn1 and Cc1ccc(Oc2ccc(Nc3ncnc4cc[nH]c34)cc2C)cn1 are the same in “%Inh” value: 0% for the first, 0% for the second.

First: COc1ccc(-c2coc3ccc(-c4nnc(SCc5cccc(C#N)c5)o4)cc23)cc1
Second: CCS(=O)c1ccc(-c2coc3ccc(-c4nnc(C)o4)cc23)cc1 (stereo not shown)
The “%Inh” value of the first is lower: 0% for the first, 7% for the second.

Cl.NS(=O)(=O)c1cccc(Nc2cc(-c3ccc(F)cc3)n[nH]2)c1 [GW824645] and Nc1n[nH]c2nnc(-c3ccccc3)c(-c3ccccc3)c12 [GW554060] are the same in “%Inh” value: 0% for the first, 0% for the second.

First: CC(C)(C)c1ccc(C(=O)Nc2cn3cc(-c4ccccc4)ccc3n2)cc1
Second: CCC(=O)c1c(-c2ccccc2)c2cc(Cl)ccc2c(=O)n1Cc1ccc(C(=O)O)cc1
The “%Inh” value of the first is lower: 0% for the first, 39% for the second.

First: CCn1c(-c2ccoc2)nc2cnccc21 [SB-733887]
Second: CCn1c(-c2nonc2N)nc2ccccc21 [SB-693162/GW549034]
The “%Inh” value of the first is lower: 13% for the first, 16% for the second.

Going from Nc1ncnc2c1ncn2-c1cccc(F)c1 [SKF-97560] to Nc1ncnc2c1ncn2-c1ccc(Cl)cc1 [AH2635], the “%Inh” value falls from 13% to 0%.

Compared with Nc1nc(-c2ccccc2F)c(-c2ccnc3ccccc23)s1 [GW560459], COC(=O)c1c(-c2ccccc2)c2cc(C)ccc2c(=O)n1Cc1ccccc1 is higher in “%Inh” value: 4% for the first, 6% for the second.

Compared with Cc1nnc(-c2ccc(C)c(-c3ccc(C(=O)O)cc3)c2)o1 [GW608005], Cc1nnc(-c2ccc3ncn(-c4ccc(S(C)=O)cc4)c3c2)o1 (stereo not shown) is higher in “%Inh” value: 0% for the first, 26% for the second.

Compared with OCCCNc1nccc(-c2c(-c3cccc(C(F)(F)F)c3)nn3cc(C(F)(F)F)ccc23)n1 [GW630813], COC(=O)c1c(-c2ccccc2)c2cc(Br)ccc2c(=O)n1Cc1ccc(NC(=O)CCC(=O)O)cc1 is higher in “%Inh” value: 0% for the first, 48% for the second.

In the case of COc1cc(OC)cc(-c2cc3cnc(N)nc3nc2NC(=O)NC(C)(C)C)c1, the “%Inh” value is reported as 16%.
